According to the supplement of paper PMC6555819:

Tests used:
Assay in all cases: PBM binding z-score (relative to random genomic background probes); higher = stronger binding; sequences stand for … in GC…GCGATTGACAGCGTAGAATGAAGG
[1] = test system: RARb homodimer (NR concentration 270 nM)
Outline: (§1)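 Custom Agilent 4×180K protein-binding microarrays carried double-stranded probes. Their 34-nt variable regions held direct-repeat seeds, single-nucleotide variants, half-site ablations and random human genomic background sequences. Arrays were incubated 1 h with ligand-free nuclear receptor dimers in PBS pH 7.4, 2% milk, 0.02% Triton X-100, 1 mM DTT, 0.2 mg/mL BSA and 0.4 mg/ml salmon testes DNA. Antibodies against each partner (one per run) detected binding, and scanned fluorescence was regression-normalized. Binding z-scores use random background probes as reference.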

[2] = test system: RARg:RXRa (NR concentration 270 nM, RXRa partner concentration 90 nM)
Outline: as §1

[3] = test system: RARg homodimer (NR concentration 270 nM)
Outline: as §1

[4] = test system: RXRa DBDmut IVT, anti-RXR (DBD mutation: RXRa K156A/R161A, NR concentration 90 nM)
Outline: as §1

[5] = test system: RXRa homodimer (NR concentration 180 nM)
Outline: as §1

[6] = test system: THRa:RXRa (NR concentration 90 nM, RXRa partner concentration 90 nM)
Outline: as §1

[7] = test system: THRa homodimer (NR concentration 90 nM)
Outline: as §1

[8] = test system: VDR homodimer (NR concentration 270 nM)
Outline: as §1

AATACAGGGTCTTCGTAGGCCAGAGTACGCACAG
PBM binding z-score [1]: 0.449 | PBM binding z-score [2]: 0.222 | PBM binding z-score [3]: 0.45 | PBM binding z-score [4]: 0.168 | PBM binding z-score [5]: 0.437 | PBM binding z-score [6]: 1.6 | PBM binding z-score [7]: -0.387 | PBM binding z-score [8]: 0.396

CGTCAAAGTTCCAGGTAACGTAACAGAAAGCAGC
PBM binding z-score [1]: -0.0356 | PBM binding z-score [2]: 0.18 | PBM binding z-score [3]: 0.454 | PBM binding z-score [4]: 0.141 | PBM binding z-score [5]: 0.0249 | PBM binding z-score [6]: 0.992 | PBM binding z-score [7]: 0.691 | PBM binding z-score [8]: 0.0156

CCGGCTAGGTCAATGGTCAGCTAAAGCAGCTCGC
PBM binding z-score [1]: 3.19 | PBM binding z-score [2]: 3.59 | PBM binding z-score [3]: 4.45 | PBM binding z-score [4]: 1.33 | PBM binding z-score [5]: 2.4 | PBM binding z-score [6]: 2.16 | PBM binding z-score [7]: 0.768 | PBM binding z-score [8]: 0.413

CTCGAAAGGTCGGTGGAGGTGAGTATACGGATAA
PBM binding z-score [1]: 2.57 | PBM binding z-score [2]: 2.73 | PBM binding z-score [3]: 2.83 | PBM binding z-score [4]: 0.607 | PBM binding z-score [5]: 2.32 | PBM binding z-score [6]: 4.27 | PBM binding z-score [7]: 0.235 | PBM binding z-score [8]: 0.546

TGAATGAGGTTATAAGATCTGGGAACGTTGCAAA
PBM binding z-score [1]: 0.515 | PBM binding z-score [2]: 1.04 | PBM binding z-score [3]: 0.631 | PBM binding z-score [4]: 0.607 | PBM binding z-score [5]: 1.61 | PBM binding z-score [6]: 1.67 | PBM binding z-score [7]: 0.199 | PBM binding z-score [8]: 0.194

CAAACTAGGTCACGAAAGGTTAAAGTCGAATGAC
PBM binding z-score [1]: 4.85 | PBM binding z-score [2]: 6.19 | PBM binding z-score [3]: 6.18 | PBM binding z-score [4]: 1.95 | PBM binding z-score [5]: 5.5 | PBM binding z-score [6]: 4.67 | PBM binding z-score [7]: 1.78 | PBM binding z-score [8]: 1.8

ACTAGTTGGTCAGCTGAGGTCTCACACAATTCGG
PBM binding z-score [1]: 1.08 | PBM binding z-score [2]: 0.511 | PBM binding z-score [3]: 0.774 | PBM binding z-score [4]: 0.296 | PBM binding z-score [5]: 0.296 | PBM binding z-score [6]: 2.7 | PBM binding z-score [7]: 0.829 | PBM binding z-score [8]: -0.0195
